Measured values: PubChem BioAssay AID1159580 (chemical genetic matrix, 2015)
Out of some 5,500 compounds screened, about 2,000 (36%) were called active. Not shown: some 18% with an inconclusive outcome. No stated cut-off is given here; in the data, active means normalized growth mostly below about 0.91 (no sharp cut-off); inconclusive means no clear call, values can overlap the other calls; inactive means mostly above about 0.92. Some of the results follow.

Assay: chemical genetic growth profiling, strain panel (AID 1159580);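 further: tested at 20 µM; growth read once vehicle control cultures reached saturation at 30 °C; 1 = growth at the plate median or of vehicle wells; lower values mean less growth of the strain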
Conditions: growth OD

Measured: normalized growth

O=C1CC(c2ccc(O)c(O)c2)Oc2cc(O)cc(O)c21 (stereo not drawn)
inactive: S. cerevisiae deletion strains, locus YAL021C, strain ccr4, hits give low values 0.989 | S. cerevisiae deletion strains, locus YAL026C, strain drs2, hits give low values 1 | S. cerevisiae deletion strains, locus YAL030W, strain snc1, hits give low values 0.994 | S. cerevisiae deletion strains, locus YBL061C, strain skt5, hits give low values 0.984 | S. cerevisiae deletion strains, locus YBR009C, strain hhf1, hits give low values 1.01 | S. cerevisiae deletion strains, locus YBR023C, strain chs3, hits give low values 0.987 | S. cerevisiae deletion strains, locus YBR171W, strain sec66, hits give low values 0.993 | S. cerevisiae deletion strains, locus YBR231C, strain swc5, hits give low values 0.958 | S. cerevisiae deletion strains, locus YBR279W, strain paf1, hits give low values 1.01 | S. cerevisiae deletion strains, locus YCL011C, strain gbp2, hits give low values 1 | S. cerevisiae deletion strains, locus YCL016C, strain dcc1, hits give low values 1.01 | S. cerevisiae deletion strains, locus YCL061C, strain MRC1, hits give low values 0.989 | S. cerevisiae deletion strains, locus YCL069W, strain vba3, hits give low values 1.01 | S. cerevisiae deletion strains, locus YCR088W, strain abp1, hits give low values 0.999 | S. cerevisiae deletion strains, locus YDL005C, strain med2, hits give low values 0.977 | S. cerevisiae deletion strains, locus YDL040C, strain nat1, hits give low values 1.01 | S. cerevisiae deletion strains, locus YDR001C, strain nth1, hits give low values 1.01 | S. cerevisiae deletion strains, locus YDR069C, strain doa4, hits give low values 0.958 | S. cerevisiae deletion strains, locus YDR137W, strain rgp1, hits give low values 0.995 | S. cerevisiae deletion strains, locus YDR159W, strain sac3, hits give low values 0.995 | S. cerevisiae deletion strains, locus YDR195W, strain ref2 0.983 | S. cerevisiae deletion strains, locus YDR297W, strain sur2, hits give low values 1.01 | S. cerevisiae deletion strains, locus YDR334W, strain swr1, hits give low values 1.01 | S. cerevisiae deletion strains, locus YDR335W, strain msn5, hits give low values 0.994 | S. cerevisiae deletion strains, locus YDR392W, strain spt3, hits give low values 0.967 | S. cerevisiae deletion strains, locus YEL003W, strain gim4, hits give low values 0.994 | S. cerevisiae deletion strains, locus YEL037C, strain rad23, hits give low values 0.986 | S. cerevisiae deletion strains, locus YEL061C, strain CIN8 (second series), hits give low values 1.01 | S. cerevisiae deletion strains, locus YER015W, strain faa2, hits give low values 0.996 | S. cerevisiae deletion strains, locus YER016W, strain bim1, hits give low values 0.992 | S. cerevisiae deletion strains, locus YER111C, strain swi4, hits give low values 0.99 | S. cerevisiae deletion strains, locus YER155C, strain BEM2 (second series), hits give low values 0.984 | S. cerevisiae deletion strains, locus YFR010W, strain ubp6, hits give low values 0.97 | S. cerevisiae deletion strains, locus YGL167C, strain pmr1, hits give low values 0.991 | S. cerevisiae deletion strains, locus YGL173C, strain kem1, hits give low values 0.987 | S. cerevisiae deletion strains, locus YGL227W, strain vid30, hits give low values 1 | S. cerevisiae deletion strains, locus YGL240W, strain doc1, hits give low values 1.02 | S. cerevisiae deletion strains, locus YGL253W, strain hxk2, hits give low values 1.01 | S. cerevisiae deletion strains, locus YHR013C, strain ard1, hits give low values 0.974 | S. cerevisiae deletion strains, locus YHR027C, strain rpn1, hits give low values 1.01 | S. cerevisiae deletion strains, locus YHR142W, strain chs7, hits give low values 0.969 | S. cerevisiae deletion strains, locus YJL092W, strain hpr5, hits give low values 1 | S. cerevisiae deletion strains, locus YJL095W, strain BCK1 (second series), hits give low values 1 | S. cerevisiae deletion strains, locus YJL115W, strain asf1, hits give low values 1 | S. cerevisiae deletion strains, locus YJL129C, strain trk1, hits give low values 0.999 | S. cerevisiae deletion strains, locus YJL154C, strain vps35, hits give low values 1.02 | S. cerevisiae deletion strains, locus YJL164C, strain tpk1, hits give low values 0.973 | S. cerevisiae deletion strains, locus YJL166W, strain qcr8, hits give low values 1.01 | S. cerevisiae deletion strains, locus YKL160W, strain elf1, hits give low values 0.975 | S. cerevisiae deletion strains, locus YKR026C, strain gcn3, hits give low values 1.02 | S. cerevisiae deletion strains, locus YKR091W, strain srl3, hits give low values 0.994 | S. cerevisiae deletion strains, locus YLL001W, strain dnm1, hits give low values 0.992 | S. cerevisiae deletion strains, locus YLL026W, hits give low values 1 | S. cerevisiae deletion strains, locus YLL041C, strain sdh2, hits give low values 0.997 | S. cerevisiae deletion strains, locus YLR027C, strain aat2, hits give low values 1.01 | S. cerevisiae deletion strains, locus YLR221C, strain rsa3, hits give low values 0.998 | S. cerevisiae deletion strains, locus YLR258W, strain gsy2, hits give low values 0.992 | S. cerevisiae deletion strains, locus YLR262C, strain YPT6 (second series), hits give low values 1.01 | S. cerevisiae deletion strains, locus YLR320W, strain mms22, hits give low values 0.98 | S. cerevisiae deletion strains, locus YLR342W, strain FKS1, hits give low values 0.993 | S. cerevisiae deletion strains, locus YLR357W, strain rsc2, hits give low values 0.966 | S. cerevisiae deletion strains, locus YLR370C, strain arc18, hits give low values 1.01 | S. cerevisiae deletion strains, locus YLR384C, strain iki3, hits give low values 1.01 | S. cerevisiae deletion strains, locus YML120C, strain ndi1, hits give low values 1 | S. cerevisiae deletion strains, locus YMR058W, strain fet3, hits give low values 0.969 | S. cerevisiae deletion strains, locus YMR125W, strain sto1, hits give low values 0.995 | S. cerevisiae deletion strains, locus YMR129W, hits give low values 1 | S. cerevisiae deletion strains, locus YMR205C, strain PFK2, hits give low values 1 | S. cerevisiae deletion strains, locus YMR231W, strain pep5, hits give low values 0.996 | S. cerevisiae deletion strains, locus YNL071W, strain lat1, hits give low values 0.998 | S. cerevisiae deletion strains, locus YNL209W, strain ssb2, hits give low values 1 | S. cerevisiae deletion strains, locus YNL248C, strain rpa49, hits give low values 0.989 | S. cerevisiae deletion strains, locus YNL322C, strain KRE1 (second series), hits give low values 0.997 | S. cerevisiae deletion strains, locus YNR049C, strain mso1, hits give low values 1 | S. cerevisiae deletion strains, locus YOR001W, strain rrp6, hits give low values 0.997 | S. cerevisiae deletion strains, locus YOR070C, strain gyp1, hits give low values 0.992 | S. cerevisiae deletion strains, locus YOR080W, strain dia2, hits give low values 0.984 | S. cerevisiae deletion strains, locus YOR083W, strain WHI5, hits give low values 0.951 | S. cerevisiae deletion strains, locus YOR106W, strain vam3, hits give low values 0.984 | S. cerevisiae deletion strains, locus YOR265W, strain rbl2, hits give low values 1 | S. cerevisiae deletion strains, locus YOR270C, strain vph1, hits give low values 1.08 | S. cerevisiae deletion strains, locus YOR290C, strain snf2, hits give low values 0.995 | S. cerevisiae deletion strains, locus YPL051W, strain arl3, hits give low values 0.975 | S. cerevisiae deletion strains, locus YPL078C, strain atp4, hits give low values 0.991 | S. cerevisiae deletion strains, locus YPL106C, strain sse1, hits give low values 0.993 | S. cerevisiae deletion strains, locus YPL240C, strain hsp82, hits give low values 1.01

O=C1CC(c2ccccc2)Oc2ccccc21 (stereo not drawn)
inactive: S. cerevisiae deletion strains, locus YBR021W, strain FUR4, hits give low values 0.97 | S. cerevisiae deletion strains, locus YBR229C, strain ROT2, hits give low values 0.985 | S. cerevisiae deletion strains, locus YCL029C, strain bik1, hits give low values 0.971 | S. cerevisiae deletion strains, locus YDL035C, strain GPR1, hits give low values 1.02 | S. cerevisiae deletion strains, locus YDL074C, strain BRE1, hits give low values 0.989 | S. cerevisiae deletion strains, locus YDL101C, strain DUN1, hits give low values 0.996 | S. cerevisiae deletion strains, locus YDL185W, strain tfp1, hits give low values 0.958 | S. cerevisiae deletion strains, locus YDL192W, strain arf1, hits give low values 0.957 | S. cerevisiae deletion strains, locus YDR101C, strain arx1, hits give low values 0.958 | S. cerevisiae deletion strains, locus YDR162C, strain NBP2, hits give low values 1.02 | S. cerevisiae deletion strains, locus YDR318W, strain mcm21, hits give low values 0.954 | S. cerevisiae deletion strains, locus YDR388W, hits give low values 0.96 | S. cerevisiae deletion strains, locus YDR502C, strain sam2, hits give low values 0.96 | S. cerevisiae deletion strains, locus YEL061C, strain CIN8, hits give low values 0.976 | S. cerevisiae deletion strains, locus YER110C, hits give low values 0.963 | S. cerevisiae deletion strains, locus YER155C, strain BEM2, hits give low values 0.982 | S. cerevisiae deletion strains, locus YER167W, strain BCK2, hits give low values 0.989 | S. cerevisiae deletion strains, locus YGL078C, strain dbp3, hits give low values 0.96 | S. cerevisiae deletion strains, locus YGL086W, strain mad1, hits give low values 0.974 | S. cerevisiae deletion strains, locus YGL248W, strain PDE1, hits give low values 0.993 | S. cerevisiae deletion strains, locus YGR135W, strain pre9, hits give low values 0.969 | S. cerevisiae deletion strains, locus YGR229C, strain SMI1, hits give low values 0.985 | S. cerevisiae deletion strains, locus YGR252W, strain gcn5, hits give low values 1.03 | S. cerevisiae deletion strains, locus YHR030C, strain SLT2, hits give low values 0.982 | S. cerevisiae deletion strains, locus YHR079C, strain IRE1 (second series), hits give low values 0.967 | S. cerevisiae deletion strains, locus YHR094C, strain hxt1, hits give low values 0.972 | S. cerevisiae deletion strains, locus YHR129C, strain ARP1, hits give low values 0.983 | S. cerevisiae deletion strains, locus YHR200W, strain rpn10, hits give low values 0.961 | S. cerevisiae deletion strains, locus YIL066C, strain RNR3, hits give low values 1 | S. cerevisiae deletion strains, locus YIL073C, strain SPO22, hits give low values 1.05 | S. cerevisiae deletion strains, locus YIL125W, strain kgd1, hits give low values 0.956 | S. cerevisiae deletion strains, locus YIR030C, strain dcg1, hits give low values 0.977 | S. cerevisiae deletion strains, locus YJL095W, strain BCK1, hits give low values 0.932 | S. cerevisiae deletion strains, locus YJL134W, strain LCB3, hits give low values 0.983 | S. cerevisiae deletion strains, locus YJL168C, strain set2, hits give low values 0.958 | S. cerevisiae deletion strains, locus YJL187C, strain SWE1 (second series), hits give low values 1.02 | S. cerevisiae deletion strains, locus YJR043C, strain POL32, hits give low values 0.958 | S. cerevisiae deletion strains, locus YKL009W, strain mrt4, hits give low values 1.02 | S. cerevisiae deletion strains, locus YKL068W, hits give low values 0.966 | S. cerevisiae deletion strains, locus YKL085W, strain MDH1 (second series), hits give low values 0.972 | S. cerevisiae deletion strains, locus YKL085W, strain MDH1, hits give low values 0.972 | S. cerevisiae deletion strains, locus YKR001C, strain vps1, hits give low values 0.927 | S. cerevisiae deletion strains, locus YLR039C, strain RIC1, hits give low values 0.956 | S. cerevisiae deletion strains, locus YLR058C, strain SHM2, hits give low values 0.992 | S. cerevisiae deletion strains, locus YLR102C, strain apc9, hits give low values 0.961 | S. cerevisiae deletion strains, locus YLR262C, strain YPT6, hits give low values 0.971 | S. cerevisiae deletion strains, locus YLR268W, strain sec22, hits give low values 0.962 | S. cerevisiae deletion strains, locus YLR330W, strain CHS5, hits give low values 0.988 | S. cerevisiae deletion strains, locus YLR342W, strain FKS1 (second series), hits give low values 0.944 | S. cerevisiae deletion strains, locus YLR371W, strain rom2, hits give low values 0.961 | S. cerevisiae deletion strains, locus YLR418C, strain cdc73, hits give low values 0.894 | S. cerevisiae deletion strains, locus YML016C, strain PPZ1, hits give low values 0.974 | S. cerevisiae deletion strains, locus YML032C, strain rad52, hits give low values 0.949 | S. cerevisiae deletion strains, locus YML124C, strain tub3, hits give low values 0.95 | S. cerevisiae deletion strains, locus YMR078C, strain ctf18, hits give low values 0.955 | S. cerevisiae deletion strains, locus YMR223W, strain ubp8, hits give low values 0.961 | S. cerevisiae deletion strains, locus YMR307W, strain GAS1, hits give low values 1.01 | S. cerevisiae deletion strains, locus YNL067W, strain RPL9B, hits give low values 1.03 | S. cerevisiae deletion strains, locus YNL153C, strain GIM3, hits give low values 1.01 | S. cerevisiae deletion strains, locus YNL233W, strain BNI4, hits give low values 0.967 | S. cerevisiae deletion strains, locus YNL250W, strain rad50, hits give low values 0.966 | S. cerevisiae deletion strains, locus YNL271C, strain bni1, hits give low values 0.947 | S. cerevisiae deletion strains, locus YNL298W, strain CLA4, hits give low values 0.971 | S. cerevisiae deletion strains, locus YNL307C, strain MCK1, hits give low values 0.943 | S. cerevisiae deletion strains, locus YNR052C, strain pop2, hits give low values 0.971 | S. cerevisiae deletion strains, locus YOL006C, strain TOP1, hits give low values 0.932 | S. cerevisiae deletion strains, locus YOL012C, strain htz1 1 | S. cerevisiae deletion strains, locus YOL147C, strain pex11, hits give low values 0.942 | S. cerevisiae deletion strains, locus YOR061W, strain CKA2, hits give low values 0.989 | S. cerevisiae deletion strains, locus YOR069W, strain VPS5, hits give low values 0.98 | S. cerevisiae deletion strains, locus YOR136W, strain idh2, hits give low values 0.965 | S. cerevisiae deletion strains, locus YOR144C, strain elg1, hits give low values 0.949 | S. cerevisiae deletion strains, locus YOR184W, strain ser1, hits give low values 0.925 | S. cerevisiae deletion strains, locus YOR316C, strain cot1, hits give low values 0.964 | S. cerevisiae deletion strains, locus YPL055C, strain LGE1, hits give low values 1 | S. cerevisiae deletion strains, locus YPL241C, strain CIN2, hits give low values 0.977 | S. cerevisiae deletion strains, locus YPR119W, strain clb2, hits give low values 0.935 | S. cerevisiae deletion strains, locus YPR141C, strain kar3, hits give low values 0.954 | S. cerevisiae deletion strains, locus YPR163C, strain tif3, hits give low values 0.952 | S. cerevisiae deletion strains, locus YPR167C, strain met16, hits give low values 1.01 | S. cerevisiae deletion strains, strain wtn01, hits give low values 0.95 | S. cerevisiae strains, strain wild type, hits give low values 0.988
